Hit rate of the full screen: of about 96,000 compounds, about 80 (0.08%) were called active. Not all results are given here. Measured potencies and affinities stand elsewhere. A number with no mark means an inactive call. The rule behind the calls is not given here.

The results in this text go back to PubChem BioAssay AID690 (Sanford-Burnham Center for Chemical Genomics, 2007).

This experiment deals with Alkaline phosphatase, placental type (Homo sapiens) (UniProt P05187). The experiment is described as follows: PLAP enzyme inhibitors, biochemical, luminescence, HTS (AID 690). Particulars: purified PLAP, luminescent substrate; at 20 µM; stronger effect = higher value.
Chain of Alkaline phosphatase, placental type (Homo sapiens) (P05187 whole entry, looked up): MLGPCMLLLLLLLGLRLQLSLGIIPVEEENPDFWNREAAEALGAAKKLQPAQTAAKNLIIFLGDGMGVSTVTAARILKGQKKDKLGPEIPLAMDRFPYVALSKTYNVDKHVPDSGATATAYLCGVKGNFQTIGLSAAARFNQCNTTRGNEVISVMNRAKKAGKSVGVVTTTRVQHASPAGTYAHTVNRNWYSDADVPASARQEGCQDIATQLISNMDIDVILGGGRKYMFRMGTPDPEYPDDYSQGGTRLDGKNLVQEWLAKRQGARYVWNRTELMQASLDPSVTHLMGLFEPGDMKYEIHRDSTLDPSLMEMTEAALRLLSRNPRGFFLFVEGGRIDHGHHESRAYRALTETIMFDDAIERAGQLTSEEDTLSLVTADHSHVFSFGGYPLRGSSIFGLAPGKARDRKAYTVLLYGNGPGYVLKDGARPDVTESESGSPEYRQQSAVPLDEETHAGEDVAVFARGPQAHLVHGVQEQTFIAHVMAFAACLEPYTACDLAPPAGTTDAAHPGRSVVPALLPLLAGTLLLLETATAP
For `Cc1cccc(NC(=O)C2c3ccccc3C(=O)N3CCc4ccccc4C23)n1` (configuration not stated), the inhibition was 2.2%.
On to `COc1cc(/C=C(/C(=O)c2cccs2)c2nc3ccccc3[nH]2)ccc1O`, for which the inhibition is 33.6%.
For `O=C(/C(=C/c1ccc(Cl)cc1)c1nc2ccccc2[nH]1)c1cccs1`, the inhibition was -30.3%.
As for `COc1cc(CNCCc2ccc(F)cc2)ccc1OCc1ccc(Cl)nc1`, the inhibition was -50.6%.
The result for `O=C(N1CCOCC1)C12CC3CC(C1)CC(c1ccccc1)(C3)C2` reads -20.7%; that for `CSC1=N/C(=C\c2ccc(C)cc2)C(=O)S1`, 1.7%; that for `CCSC1=N/C(=C\c2ccc(C(=O)O)cc2)C(=O)S1`, 11.5%.
In the case of `Cn1nc([N+](=O)[O-])nc1N1CCN(c2ccc(F)cc2)CC1`, the inhibition was 20.5%.
The result for `CCOC(=O)N1CCC(NC(=O)C(CC(C)C)NC(=O)C2CCC(C)CC2)CC1` (configuration not stated) reads -63.6%.
Take `CCN(CC)C(=O)Cn1c(=O)n(-c2ccccc2)c(=O)n1CC(=O)N(CC)CC`: the inhibition was 8.2%.
For `COC(=O)c1cn[nH]c1NC(=S)Nc1ccc(Cl)c(Cl)c1`, the inhibition was -146%.
For the compound `COC(=O)c1cn[nH]c1NC(=S)Nc1ccc(C)cc1Cl`, the inhibition is -10%.
Take `CN(C)S(=O)(=O)c1cccc(C(=O)Nc2cc(Cl)cc(Cl)c2)c1`: the inhibition was -58.5%.
Take `Cc1noc(C)c1COC(=O)COc1ccc2c(C)cc(=O)oc2c1`: the inhibition was 8.3%.
For the compound `CCOC(=O)/C(C#N)=C1/C=Cc2ccccc2N1CC`, the inhibition is 3.8%.
In the case of `CCN1C(=C2C(=O)c3ccccc3C2=O)C=Cc2ccccc21` it was 46.7%.
With `CCCCCOc1ccc(CSC(=N)N)cc1[N+](=O)[O-]`, the inhibition was 34.2%.
As to `CCOc1ccc(CSC(=N)N)cc1[N+](=O)[O-]`, the inhibition is -79.6%.
On to `CCN1/C(=C/C(=O)c2ccco2)Sc2ccccc21`, for which the inhibition was -0.2%.
The result for `CCN1/C(=C2\OC(=S)N(C)C2=O)Sc2ccccc21` reads 13.9%.
In the case of `CCN(CC)S(=O)(=O)c1ccc(C(=O)Nc2cc(C)cc(C)c2)cc1` it was 6%.
Take `Cc1ccc2nc(SCC(=O)Nc3ccc4c(c3)OCCO4)[nH]c2c1`: the inhibition was -75.7%.

Usually inhibition stands for the change of the read-out against control, counted positive when it falls.
